Measured values reported in the supplement of paper PMC11732987, “Enantioselective OTUD7B fragment discovery through chemoproteomics screening and high-throughput optimisation” (Communications Chemistry, 2025).

How the values were obtained:
Assay in all cases: log2 ratio of Biotin-Ahx-Ub-VS probe labelling (fragment/DMSO); higher = less target engagement (more negative = stronger competition), active = hit call of the paper (q ≤ 0.05, log2 ratio ≤ -1)
Settings in all cases: compound concentration: 200 uM; treatment time: 3 h
USP19 = target: T1, USP19 (UniProt O94966)
T1 sequence (whole entry): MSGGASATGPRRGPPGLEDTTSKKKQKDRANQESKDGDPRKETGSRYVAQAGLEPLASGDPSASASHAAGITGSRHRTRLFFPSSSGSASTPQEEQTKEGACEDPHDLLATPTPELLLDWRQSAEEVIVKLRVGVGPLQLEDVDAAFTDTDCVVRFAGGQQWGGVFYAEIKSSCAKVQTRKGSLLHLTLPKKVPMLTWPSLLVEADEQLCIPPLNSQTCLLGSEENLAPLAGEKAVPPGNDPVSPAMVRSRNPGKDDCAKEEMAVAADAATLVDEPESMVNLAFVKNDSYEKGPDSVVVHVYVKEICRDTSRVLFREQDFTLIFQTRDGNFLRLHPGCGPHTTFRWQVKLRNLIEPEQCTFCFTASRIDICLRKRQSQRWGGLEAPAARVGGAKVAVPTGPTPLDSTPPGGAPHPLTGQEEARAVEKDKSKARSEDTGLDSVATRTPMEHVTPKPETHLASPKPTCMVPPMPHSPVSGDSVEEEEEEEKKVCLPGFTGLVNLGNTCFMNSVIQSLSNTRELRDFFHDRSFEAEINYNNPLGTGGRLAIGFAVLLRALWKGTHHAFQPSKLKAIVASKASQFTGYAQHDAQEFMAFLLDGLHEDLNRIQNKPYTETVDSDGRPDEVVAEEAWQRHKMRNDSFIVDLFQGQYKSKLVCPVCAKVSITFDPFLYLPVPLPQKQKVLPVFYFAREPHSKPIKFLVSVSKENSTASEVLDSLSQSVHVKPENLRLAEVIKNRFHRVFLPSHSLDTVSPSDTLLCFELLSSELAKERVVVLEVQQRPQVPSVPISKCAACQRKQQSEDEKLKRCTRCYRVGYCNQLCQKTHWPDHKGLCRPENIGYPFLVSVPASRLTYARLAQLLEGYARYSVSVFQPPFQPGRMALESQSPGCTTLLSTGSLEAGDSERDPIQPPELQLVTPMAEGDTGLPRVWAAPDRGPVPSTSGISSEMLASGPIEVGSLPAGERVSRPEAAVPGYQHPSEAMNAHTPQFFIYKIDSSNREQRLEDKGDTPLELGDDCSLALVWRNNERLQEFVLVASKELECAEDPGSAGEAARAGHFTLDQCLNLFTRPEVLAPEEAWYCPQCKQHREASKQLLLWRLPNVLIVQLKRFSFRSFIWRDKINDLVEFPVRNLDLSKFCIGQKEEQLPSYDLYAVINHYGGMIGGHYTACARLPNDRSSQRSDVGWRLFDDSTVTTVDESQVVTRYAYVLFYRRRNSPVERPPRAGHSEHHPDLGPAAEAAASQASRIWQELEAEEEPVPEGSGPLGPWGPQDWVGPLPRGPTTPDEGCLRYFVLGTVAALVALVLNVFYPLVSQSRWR
How it was run: (§1)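 HEK293T lysate, 495 µg per sample in Tris/CHAPS/IGEPAL buffer with protease inhibitors, was treated in triplicate with fragment at 200 µM or vehicle for 3 h and then with Biotin-Ahx-Ub-VS at 0.5 µM final for 1 h. Labelled DUBs were NeutrAvidin-enriched, digested with LysC and trypsin, and run by diaPASEF LC-MS/MS. Spectronaut label-free quantities were global-median-normalised, and values are average log2 fragment/vehicle ratios by unpaired t-test on proteins with ≥2 unique peptides.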

USP22 = target: T2, USP22 (UniProt Q9UPT9)
T2 sequence (whole entry): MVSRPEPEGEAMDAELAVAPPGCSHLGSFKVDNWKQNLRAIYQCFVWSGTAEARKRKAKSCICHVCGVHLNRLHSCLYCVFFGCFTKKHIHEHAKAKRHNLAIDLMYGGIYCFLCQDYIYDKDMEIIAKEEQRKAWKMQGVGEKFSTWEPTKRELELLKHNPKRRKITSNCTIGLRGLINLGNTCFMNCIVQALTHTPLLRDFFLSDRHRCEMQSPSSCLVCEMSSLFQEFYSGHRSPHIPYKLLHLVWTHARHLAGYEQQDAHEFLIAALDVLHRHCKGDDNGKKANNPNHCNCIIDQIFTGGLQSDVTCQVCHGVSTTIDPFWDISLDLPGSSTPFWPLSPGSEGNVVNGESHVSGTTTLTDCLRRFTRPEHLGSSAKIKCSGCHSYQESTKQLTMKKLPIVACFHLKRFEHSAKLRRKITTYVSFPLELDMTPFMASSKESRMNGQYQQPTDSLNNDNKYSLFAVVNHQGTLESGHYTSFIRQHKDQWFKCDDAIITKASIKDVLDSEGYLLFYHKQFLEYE
How it was run: as §1

USP24 = USP24 (UniProt Q9UPU5)
Sequence of USP24 (Q9UPU5 whole entry): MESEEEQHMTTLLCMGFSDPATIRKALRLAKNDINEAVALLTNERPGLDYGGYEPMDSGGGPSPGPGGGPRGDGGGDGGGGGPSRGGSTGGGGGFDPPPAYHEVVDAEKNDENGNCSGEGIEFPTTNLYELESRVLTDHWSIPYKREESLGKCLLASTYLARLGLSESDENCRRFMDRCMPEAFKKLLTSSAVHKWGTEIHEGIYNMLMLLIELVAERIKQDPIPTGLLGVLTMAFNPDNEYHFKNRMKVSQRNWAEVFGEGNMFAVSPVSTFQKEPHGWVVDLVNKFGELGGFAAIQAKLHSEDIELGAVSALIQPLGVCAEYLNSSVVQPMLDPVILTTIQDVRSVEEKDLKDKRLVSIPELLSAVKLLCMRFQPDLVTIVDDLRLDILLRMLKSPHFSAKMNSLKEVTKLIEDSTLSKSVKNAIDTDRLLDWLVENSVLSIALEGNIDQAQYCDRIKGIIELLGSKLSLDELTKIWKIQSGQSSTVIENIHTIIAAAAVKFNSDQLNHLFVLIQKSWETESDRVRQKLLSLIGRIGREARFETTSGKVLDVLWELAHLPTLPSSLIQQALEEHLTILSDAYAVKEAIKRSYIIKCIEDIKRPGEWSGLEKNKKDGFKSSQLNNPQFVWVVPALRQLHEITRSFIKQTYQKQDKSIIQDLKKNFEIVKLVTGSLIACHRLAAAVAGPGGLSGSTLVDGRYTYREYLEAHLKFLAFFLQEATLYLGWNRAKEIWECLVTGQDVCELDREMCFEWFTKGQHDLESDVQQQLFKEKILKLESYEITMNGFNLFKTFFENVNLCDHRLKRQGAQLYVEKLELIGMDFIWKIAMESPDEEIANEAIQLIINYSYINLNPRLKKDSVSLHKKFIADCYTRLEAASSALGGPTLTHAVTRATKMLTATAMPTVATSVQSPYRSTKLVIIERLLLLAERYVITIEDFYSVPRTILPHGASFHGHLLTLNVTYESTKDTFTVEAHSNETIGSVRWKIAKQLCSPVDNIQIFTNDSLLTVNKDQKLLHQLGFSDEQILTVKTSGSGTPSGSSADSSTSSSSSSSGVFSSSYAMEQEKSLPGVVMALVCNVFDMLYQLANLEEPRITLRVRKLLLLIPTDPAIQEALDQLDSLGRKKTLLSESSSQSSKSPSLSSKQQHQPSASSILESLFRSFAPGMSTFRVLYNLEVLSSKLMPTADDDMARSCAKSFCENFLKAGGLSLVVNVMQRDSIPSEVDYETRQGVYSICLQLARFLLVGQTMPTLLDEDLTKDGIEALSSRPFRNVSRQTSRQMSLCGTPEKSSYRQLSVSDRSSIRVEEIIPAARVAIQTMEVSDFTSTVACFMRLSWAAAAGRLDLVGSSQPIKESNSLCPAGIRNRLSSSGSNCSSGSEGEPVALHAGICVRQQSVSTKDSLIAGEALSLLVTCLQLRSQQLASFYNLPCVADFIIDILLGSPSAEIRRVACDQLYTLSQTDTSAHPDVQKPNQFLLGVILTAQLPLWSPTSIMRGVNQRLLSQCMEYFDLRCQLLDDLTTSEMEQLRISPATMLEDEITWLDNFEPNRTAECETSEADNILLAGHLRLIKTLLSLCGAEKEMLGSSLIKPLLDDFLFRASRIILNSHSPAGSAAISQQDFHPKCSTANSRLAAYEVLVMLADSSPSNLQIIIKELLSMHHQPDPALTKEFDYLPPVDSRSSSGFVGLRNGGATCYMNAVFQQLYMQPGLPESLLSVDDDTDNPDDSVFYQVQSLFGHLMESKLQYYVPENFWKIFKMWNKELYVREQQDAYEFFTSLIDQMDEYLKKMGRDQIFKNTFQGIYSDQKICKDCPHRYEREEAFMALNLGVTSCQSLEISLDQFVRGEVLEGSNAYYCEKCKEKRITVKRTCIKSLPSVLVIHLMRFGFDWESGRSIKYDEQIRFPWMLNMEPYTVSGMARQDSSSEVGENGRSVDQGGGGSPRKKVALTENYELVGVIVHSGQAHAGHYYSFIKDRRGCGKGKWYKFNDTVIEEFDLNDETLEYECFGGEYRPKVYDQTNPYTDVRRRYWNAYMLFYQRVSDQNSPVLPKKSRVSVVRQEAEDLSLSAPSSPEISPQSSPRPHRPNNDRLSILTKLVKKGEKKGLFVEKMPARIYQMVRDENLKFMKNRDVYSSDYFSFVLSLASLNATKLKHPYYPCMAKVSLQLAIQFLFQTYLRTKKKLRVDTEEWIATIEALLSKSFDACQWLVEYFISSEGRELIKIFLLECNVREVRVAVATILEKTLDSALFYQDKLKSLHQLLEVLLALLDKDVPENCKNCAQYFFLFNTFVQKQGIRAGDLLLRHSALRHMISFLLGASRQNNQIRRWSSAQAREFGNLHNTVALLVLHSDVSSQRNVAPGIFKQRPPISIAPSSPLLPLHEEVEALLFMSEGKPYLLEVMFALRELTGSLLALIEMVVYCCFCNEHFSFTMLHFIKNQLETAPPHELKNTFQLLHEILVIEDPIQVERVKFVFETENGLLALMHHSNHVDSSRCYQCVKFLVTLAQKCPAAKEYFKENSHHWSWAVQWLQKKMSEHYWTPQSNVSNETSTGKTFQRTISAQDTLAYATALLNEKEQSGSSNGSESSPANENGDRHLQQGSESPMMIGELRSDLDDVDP
How it was run: as §1

USP25 = target: T3, USP25 (UniProt Q9UHP3)
T3 sequence (whole entry): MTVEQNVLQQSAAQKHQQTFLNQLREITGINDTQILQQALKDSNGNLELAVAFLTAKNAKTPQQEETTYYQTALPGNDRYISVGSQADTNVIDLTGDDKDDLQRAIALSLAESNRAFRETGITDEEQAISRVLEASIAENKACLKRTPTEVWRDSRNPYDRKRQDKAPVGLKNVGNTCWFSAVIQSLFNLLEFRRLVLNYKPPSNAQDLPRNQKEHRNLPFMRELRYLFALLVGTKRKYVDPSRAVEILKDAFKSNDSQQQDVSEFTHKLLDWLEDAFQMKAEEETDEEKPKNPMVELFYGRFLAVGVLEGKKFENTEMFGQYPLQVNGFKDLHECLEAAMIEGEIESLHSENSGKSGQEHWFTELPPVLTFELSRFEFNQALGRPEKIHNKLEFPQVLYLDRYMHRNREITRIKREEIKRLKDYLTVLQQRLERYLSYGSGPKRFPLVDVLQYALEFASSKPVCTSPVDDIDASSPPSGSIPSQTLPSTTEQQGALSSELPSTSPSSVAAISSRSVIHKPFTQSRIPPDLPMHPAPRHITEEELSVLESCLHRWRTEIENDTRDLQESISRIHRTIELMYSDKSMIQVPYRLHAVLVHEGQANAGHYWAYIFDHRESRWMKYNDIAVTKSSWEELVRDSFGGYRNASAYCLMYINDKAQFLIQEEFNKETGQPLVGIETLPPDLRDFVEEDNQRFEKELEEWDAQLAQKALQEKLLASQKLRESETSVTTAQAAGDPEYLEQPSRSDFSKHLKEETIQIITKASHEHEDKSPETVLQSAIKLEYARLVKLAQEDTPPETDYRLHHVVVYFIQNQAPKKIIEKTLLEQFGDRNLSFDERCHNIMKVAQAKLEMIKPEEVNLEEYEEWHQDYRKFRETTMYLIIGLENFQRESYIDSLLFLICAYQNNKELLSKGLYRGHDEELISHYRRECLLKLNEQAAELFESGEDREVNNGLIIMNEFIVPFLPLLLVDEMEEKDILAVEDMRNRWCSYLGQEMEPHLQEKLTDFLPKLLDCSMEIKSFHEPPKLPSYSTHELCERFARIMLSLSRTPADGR
How it was run: as §1

USP28 = target: T4, USP28 (UniProt Q96RU2)
T4 sequence (whole entry): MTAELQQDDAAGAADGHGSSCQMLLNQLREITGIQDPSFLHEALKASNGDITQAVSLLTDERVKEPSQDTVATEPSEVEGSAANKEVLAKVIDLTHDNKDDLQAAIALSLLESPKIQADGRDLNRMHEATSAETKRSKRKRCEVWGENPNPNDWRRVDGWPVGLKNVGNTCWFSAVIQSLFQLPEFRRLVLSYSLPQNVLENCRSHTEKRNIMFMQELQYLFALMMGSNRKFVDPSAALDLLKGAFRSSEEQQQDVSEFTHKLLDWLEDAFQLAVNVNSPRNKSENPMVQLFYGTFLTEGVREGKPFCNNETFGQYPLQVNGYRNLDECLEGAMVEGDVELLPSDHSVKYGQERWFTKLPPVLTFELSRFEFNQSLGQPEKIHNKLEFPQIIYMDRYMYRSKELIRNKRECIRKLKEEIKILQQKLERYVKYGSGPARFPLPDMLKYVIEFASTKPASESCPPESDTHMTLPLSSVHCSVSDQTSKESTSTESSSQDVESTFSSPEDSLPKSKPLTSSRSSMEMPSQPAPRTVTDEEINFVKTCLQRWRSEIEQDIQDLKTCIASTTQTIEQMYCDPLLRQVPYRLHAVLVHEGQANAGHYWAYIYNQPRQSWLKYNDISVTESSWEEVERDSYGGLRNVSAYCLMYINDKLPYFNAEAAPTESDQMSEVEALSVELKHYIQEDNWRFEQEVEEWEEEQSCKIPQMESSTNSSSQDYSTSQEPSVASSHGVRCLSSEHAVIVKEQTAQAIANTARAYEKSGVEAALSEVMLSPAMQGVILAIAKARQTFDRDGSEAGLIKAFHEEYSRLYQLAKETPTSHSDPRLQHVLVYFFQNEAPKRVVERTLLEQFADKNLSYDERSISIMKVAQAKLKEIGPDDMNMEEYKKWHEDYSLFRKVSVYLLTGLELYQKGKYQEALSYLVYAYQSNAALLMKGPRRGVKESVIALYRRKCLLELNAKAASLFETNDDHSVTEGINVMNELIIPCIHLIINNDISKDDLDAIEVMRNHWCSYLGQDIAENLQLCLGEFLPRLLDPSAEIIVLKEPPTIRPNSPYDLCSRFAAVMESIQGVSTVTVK
How it was run: as §1

Measured: log2 ratio of Biotin-Ahx-Ub-VS probe labelling

Cc1ccc(CC(NC(=O)CCl)c2ccccn2)cc1.Cl (stereo not given)
inactive: USP19 0.168 | USP22 -0.153 | USP24 -0.13 | USP25 -0.098 | USP28 -0.126
